The source of these data is PubChem BioAssay AID602229 (The Scripps Research Institute Molecular Screening Center, 2012).

In all, about 360,000 compounds went through this assay and about 1,300 (0.36%) were called active.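 The calls were made as follows: active = inhibition above the mean of all tested compounds plus 3 SD (cut at about 70% in these data); inactive = the rest.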 The entries come from a sample that favours actives as a whole.

Chain of Photoreceptor-specific nuclear receptor (Homo sapiens) (Q9Y5X4 whole entry, looked up, the tested form may be a part): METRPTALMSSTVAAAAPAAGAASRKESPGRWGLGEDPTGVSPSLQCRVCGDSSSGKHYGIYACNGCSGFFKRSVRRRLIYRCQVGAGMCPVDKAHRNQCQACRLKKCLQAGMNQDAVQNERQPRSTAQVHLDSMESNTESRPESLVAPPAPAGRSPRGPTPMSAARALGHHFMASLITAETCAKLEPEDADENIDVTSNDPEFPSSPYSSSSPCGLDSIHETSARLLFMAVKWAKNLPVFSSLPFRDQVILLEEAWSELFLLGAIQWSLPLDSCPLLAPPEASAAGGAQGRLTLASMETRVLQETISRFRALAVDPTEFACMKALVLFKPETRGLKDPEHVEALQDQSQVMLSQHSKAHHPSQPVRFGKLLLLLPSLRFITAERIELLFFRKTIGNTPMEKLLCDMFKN

The experiment concerns the target Photoreceptor-specific nuclear receptor (Homo sapiens) (UniProt Q9Y5X4). Briefly: NR2E3 agonists in two-hybrid cells, primary screen, cell-based, luminescence, CHO-S, Gal4-NCOR/VP16-NR2E3 (AID 602229).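 Also: 0% = DMSO with NR2E3 transfected cells and 100% = cells lacking NR2E3 construct; higher means lower luciferase signal from less NR2E3 corepressor binding.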 The note with it: luciferase, at 3.98 µM, hits give high values.
Turning to `O=C(Nn1cnc2ccccc2c1=O)c1ccc([N+](=O)[O-])cc1Cl`, the inhibition of corepressor binding is -16.8% (inactive). Turning to `Cc1[nH]n(C(N)=S)c(=O)c1N=Nc1ccc(Cl)cc1Cl`, the inhibition of corepressor binding is -3.9% (inactive).

Consider `CCCCN1C[C@H](c2ccc(Br)cc2)[C@@H](CC(=O)Nc2ccc(Br)cc2)C1=O`, for which the inhibition of corepressor binding was -20.7% (inactive). With `Cc1ccc(O/C=C2\OC(=O)c3ccccc32)cc1`, the inhibition of corepressor binding was -37.1% (inactive).

In the case of `Cc1cc(C)nc(NC(=O)Nc2ccccc2C(F)(F)F)n1`, the inhibition of corepressor binding is -48.1% (inactive). With `COc1ccc(C(=O)NC2CCCc3c2cnn3-c2cccc(C)c2C)c(OC)n1` (stereo not given), the inhibition of corepressor binding was 91.3% (active). Turning to `O=C(Nc1ccccc1C(=O)N1CCCCCC1)c1ccccc1Cl`, the inhibition of corepressor binding was -5.45% (inactive).

With `O=C(CC(O)(C(F)(F)F)C(F)(F)F)Nc1ccc(Cl)c(Cl)c1`, the inhibition of corepressor binding is 107% (active). As to `c1ccc(C(=NNc2nc3ccccc3s2)c2ccccn2)cc1`, the inhibition of corepressor binding was 89.7% (active). As for `NC(=O)COC(=O)c1ccc2c(c1)C(=O)N(Cc1ccco1)C2=O`, the inhibition of corepressor binding is -5.79% (inactive).

Turning to `CN(CC(=O)NCCN1CCOCC1)S(=O)(=O)c1ccc(F)cc1`, the inhibition of corepressor binding is -42.2% (inactive).

`CCOc1ccc(S(=O)(=O)n2ccnc2)c2ccccc12`: the inhibition of corepressor binding is 17.1% (inactive).

Turning to `CCc1cccc(NC(=O)COC(=O)C2CCN(c3ccc(C(F)(F)F)cn3)CC2)c1`, the inhibition of corepressor binding is -19.1% (inactive).

Take `Cc1ccc(OCc2nnc(SC3CCc4ccccc4C3=O)n2C)cc1` (stereo not given): the inhibition of corepressor binding is -9.34% (inactive). With `CC(=O)Nc1ccc(S(=O)(=O)NNC(=O)CCc2ccccc2)cc1`, the inhibition of corepressor binding was -9.18% (inactive). Regarding `CC(C)N=C1CCCC1C(=S)SSC(=S)C1CCCC1=NC(C)C` (stereo not given), the inhibition of corepressor binding is 82.3% (active). Take `CCOc1ccccc1N1CCN(C(=O)c2ccc3[nH]c(C)c(C)c3c2)CC1`: the inhibition of corepressor binding was -57.3% (inactive). For the compound `Cc1ccnc2nc(C(=O)Nc3nnc(-c4ccccc4)o3)nn12`, the inhibition of corepressor binding is 0.21% (inactive).

As for `Cc1ccc(NS(=O)(=O)c2ccc(-c3coc(C)n3)cc2)c(C)c1`, the inhibition of corepressor binding was 73.5% (active). For the compound `Cc1cc(C(=O)OCC(=O)Nc2ccccc2Cl)c(C)o1`, the inhibition of corepressor binding is -11.3% (inactive). Turning to `COc1ccc(S(=O)(=O)N2CCCC2)c(C)c1C`, the inhibition of corepressor binding was -29.4% (inactive). `CCOC(=O)C1=NNC2(c3ccc(Cl)cc3)C(=O)N(c3cc(C)cc(C)c3)C(=O)C12` (stereo not given): the inhibition of corepressor binding was 3.14% (inactive). `N#C[C@]1(S(=O)(=O)c2ccccc2)C[C@@H]2ON=C(c3cccc(Br)c3)[C@@H]2C1`: the inhibition of corepressor binding was 77.6% (active).

Consider `CC[C@H]1CN2CCc3cc(OC)c(OC)cc3[C@@H]2C[C@@H]1C[C@H]1NCCc2cc(OC)c(OC)cc21`, for which the inhibition of corepressor binding is 104% (active). Consider `Cc1nc(CNS(=O)(=O)c2cc([N+](=O)[O-])ccc2C)cs1`, for which the inhibition of corepressor binding is 6.54% (inactive).

Consider `COCCNc1nc(-n2nc(C)cc2C)nc2sc3c(c12)CCCC3`, for which the inhibition of corepressor binding was 91.3% (active).

On to `CCCCC(=O)N(c1ccc(OC)cc1)C1C=CS(=O)(=O)C1` (stereo not given), for which the inhibition of corepressor binding was -26% (inactive). As for `COc1ccc(S(=O)(=O)NCCOc2ccccc2)cc1F`, the figure is -29.5% (inactive); as for `Cc1csc(OCC(=O)Nc2ccc(C)c(C)c2)n1`, -16.6% (inactive); as for `Cc1nc([N+](=O)[O-])c(NCCCO)n1Cc1ccccc1`, -10.6% (inactive).

Consider `OC(c1ccc(F)cc1)c1ncc(-c2cccc(C(F)(F)F)c2)[nH]1` (stereo not given), for which the inhibition of corepressor binding is 30.1% (inactive). For the compound `COc1ccc(S(=O)(=O)N2CCN(c3ncnc4c(-c5ccccc5)nsc34)CC2)cc1`, the inhibition of corepressor binding was -27.3% (inactive). With `CCCOC(=O)c1[nH]c2c(c1C)C(=O)CC(c1cccs1)C2` (stereo not given) the figure was 2.46% (inactive); with `CCCc1nc2sc3c(c2c(=O)n1NC(=O)CCCl)CCCC3`, 2.18% (inactive). Turning to `O=C(NCc1ccccc1)C(=O)NCC1OCCN1S(=O)(=O)c1ccc(Br)cc1` (stereo not given), the inhibition of corepressor binding is 10.3% (inactive). Regarding `COc1cccc(CNc2nc(NCc3ccccc3OC)nc3ccsc23)c1`, the inhibition of corepressor binding is 54.7% (inactive). With `CN(C)C1CN(Cc2cn(Cc3ccccc3)nn2)S(=O)(=O)C1` (stereo not given) the figure was -4.65% (inactive); with `COc1ccccc1CCCNC(=O)C1CCC(=O)N(CCN2CCOCC2)C1` (stereo not given), -8.73% (inactive); with `O=C(CN1C(=O)CCS(=O)(=O)c2ccccc21)NCc1ccc(F)cc1`, -8.57% (inactive).

As for `Oc1c(Cl)cc(Cl)c(Cl)c1Cc1c(O)c(Cl)cc(Cl)c1Cl`, the inhibition of corepressor binding is 90.7% (active). In the case of `Cc1ccc(F)cc1NC(=O)Cc1nn(C)c(=O)c2ccccc12`, the inhibition of corepressor binding was 96.1% (active).

Turning to `COc1cccc(N2CCN(C(=O)C3CCCN(S(=O)(=O)c4cnc[nH]4)C3)CC2)c1` (stereo not given), the inhibition of corepressor binding is -11% (inactive). With `CCCCCCCCCCCCC(NC(C)=O)(C(=O)OCC)C(=O)OCC` the figure was 34.1% (inactive); with `Cc1nc(CNS(=O)(=O)c2ccc(Oc3ccccc3)cc2)cs1`, 92.4% (active). For the compound `CSCCC(c1nnnn1Cc1ccccc1)N1CCN(C/C=C/c2ccccc2)CC1` (stereo not given), the inhibition of corepressor binding is 4.41% (inactive). As to `CC(C)n1c(-c2ccncc2)n[nH]c1=S`, the inhibition of corepressor binding was -6.98% (inactive). With `Cc1cc2oc(=O)cc(CN(C)Cc3ccc(OC(F)F)cc3)c2cc1Cl` the figure was -26% (inactive); with `CCOc1ccc(S(=O)(=O)N2CCCCCC2)c2ccccc12`, 75.7% (active).

In the case of `CCCC(=O)Nc1nnc(CC(=O)OCC)s1`, the inhibition of corepressor binding was 12.6% (inactive). For the compound `CC(=O)c1ccc(NC(=O)C2CCCN2S(=O)(=O)c2cccs2)cc1` (stereo not given), the inhibition of corepressor binding was -7.87% (inactive). Regarding `Cc1ccc(S(=O)(=O)N2CCN(C(=O)Cc3sc(C)nc3-c3ccc(F)cc3)CC2)c(C)c1`, the inhibition of corepressor binding is -15.2% (inactive). Take `COc1ccc(Nc2ncnc3ccc(Br)cc23)c(OC)c1`: the inhibition of corepressor binding is 85.3% (active). In the case of `COc1ccc(-n2nc(C(=O)Nc3cc(OC)c(OC)c(OC)c3)c3ccccc3c2=O)c(OC)c1`, the inhibition of corepressor binding is -8.33% (inactive). Take `CC(C)C1Nc2c(C(=O)O)cccc2C(Nc2ccccc2C(=O)O)C1(C)C` (stereo not given): the inhibition of corepressor binding is 6.02% (inactive). For the compound `Cc1cc(C)c(S(=O)(=O)NCC2CCC(C(=O)NCc3ccc4c(c3)OCO4)CC2)c(C)c1` (stereo not given), the inhibition of corepressor binding is -8.75% (inactive).

On to `CCCCCCCCn1c2c(c(=N)c3c1CCC3)CCCC2`, for which the inhibition of corepressor binding was 92% (active). For the compound `O=C(CN1CCN(C(=O)c2ccco2)CC1)Nc1ccc(Cl)c(C(F)(F)F)c1`, the inhibition of corepressor binding was -9.37% (inactive). As for `CCN(CC)S(=O)(=O)c1ccc(N(C)Cc2cccc(OC)c2OC)nc1`, the inhibition of corepressor binding is 2.59% (inactive). As for `CCOC(=O)N1CCN(C(=O)c2ccc(S(=O)(=O)Nc3cccc(C(F)(F)F)c3)cc2)CC1`, the inhibition of corepressor binding was 78.3% (active).

Turning to `COc1ccccc1CNc1nc(Nc2ccccc2Cl)c2sccc2n1`, the inhibition of corepressor binding is 64.7% (inactive). With `CCOC(=O)C1=C(CNC2CCCCC2)NC(=O)NC1c1cc(C)ccc1C` (stereo not given) the figure was -26.1% (inactive); with `COc1ccc(CNC(=O)COc2cccnc2[N+](=O)[O-])cc1`, -7.82% (inactive); with `CCN(C(=O)CSc1nnnn1-c1ccc(OC)cc1)C1CCS(=O)(=O)C1` (stereo not given), -16.1% (inactive). Regarding `COc1ccc(C(=O)NC2CC(C)(C)Cc3c2cnn3-c2ccccc2)c(OC)c1` (stereo not given), the inhibition of corepressor binding was -23.7% (inactive). With `Nc1nc(-c2sc3nc4c(cc3c2N)CCCC4)nc(N2CCOCC2)n1` the figure was -56.6% (inactive); with `O=C(C1CCN(S(=O)(=O)c2ccc(Br)s2)CC1)N1CCN(c2ccccc2)CC1`, -1.63% (inactive). For the compound `COc1ccc(C(C(=O)NCC2CCCO2)N(C(=O)Cn2nnc3ccccc32)c2ccc(NC(C)=O)cc2)cc1OC` (stereo not given), the inhibition of corepressor binding is -35.2% (inactive).

With `COc1cc(C(=O)NCc2ccc(-n3cccc3)cc2)cc(OC)c1OC`, the inhibition of corepressor binding was 11.4% (inactive). Consider `CCc1cccc(NC(=O)C2CCCN(S(=O)(=O)c3ccc4[nH]c(=O)ccc4c3)C2)c1` (stereo not given), for which the inhibition of corepressor binding was -18.2% (inactive). As for `CC1(C)O[C@@H]2CC3C4C[C@H](F)C5=CC(=O)C=CC5(C)C4C(O)CC3(C)[C@]2(C(=O)CO)O1` (stereo not given in full), the inhibition of corepressor binding was 7.42% (inactive). For the compound `Cc1ccc(NC(=O)c2sccc2C)cc1[N+](=O)[O-]`, the inhibition of corepressor binding is -86.2% (inactive). Regarding `COc1cccc(CNS(=O)(=O)c2ccc3c(c2)CC(C)N3C(=O)C2CCC2)c1` (stereo not given), the inhibition of corepressor binding was 87.5% (active). As for `NS(=O)(=O)c1cc(C(=O)NCCOc2ccccc2)c(Cl)cc1Cl`, the figure is 16% (inactive); as for `COCCCn1cc(CN2CC(N(C)C)CS2(=O)=O)nn1` (stereo not given), 20.1% (inactive). Take `COC(=O)c1sccc1NS(=O)(=O)c1ccc(F)cc1F`: the inhibition of corepressor binding is -9.53% (inactive).

`Cc1nn(-c2ccccc2)c(=O)c2noc(C)c12`: the inhibition of corepressor binding was -0.89% (inactive).

For `N#CCCN(C(=O)Nc1ccc(Cl)c(Cl)c1)C1CCCCC1`, the inhibition of corepressor binding is -1.19% (inactive).

In the case of `COc1ccc(NC(=O)CC2SC(N3CCCCC3)=NC2=O)cc1OC` (stereo not given), the inhibition of corepressor binding is 8.6% (inactive).

Regarding `CCCc1cc(=O)[nH]c(SCC(=O)c2c(N)n(CC(C)C)c(=O)n(C)c2=O)n1`, the inhibition of corepressor binding was 5.16% (inactive). On to `CCC(=O)N1CCN=C1SCc1ccc(F)cc1`, for which the inhibition of corepressor binding was 3.93% (inactive).

On to `O=C(CCC1CCCC1)N=C1SC2CS(=O)(=O)CC2N1Cc1ccccc1` (stereo not given), for which the inhibition of corepressor binding is -16.6% (inactive). Consider `CN(Cc1cn(Cc2ccc(C(F)(F)F)cc2)nn1)C1CN(Cc2cn(Cc3ccc(C(F)(F)F)cc3)nn2)S(=O)(=O)C1` (stereo not given), for which the inhibition of corepressor binding was 86% (active). `CCN(Cc1ccccc1)S(=O)(=O)c1cc2c3c(c1)CCN3C(=O)CC2`: the inhibition of corepressor binding was 13.4% (inactive).

Turning to `CC1CCN(CCCn2c(SCC(=O)NC3CCCC3)nc3ccccc3c2=O)CC1`, the inhibition of corepressor binding is -14.7% (inactive). With `CCN(CC)S(=O)(=O)c1ccc(N(C)CCc2ccc(OC)c(OC)c2)nc1` the figure was 14.8% (inactive). For `CCOC(=O)C1CCCN(C(=O)c2cc(-c3cccs3)oc2C)CC1` (stereo not given), the inhibition of corepressor binding is -1.14% (inactive).

Consider `COc1ccccc1OCCNC(=O)CCNC(=O)c1ccccc1Cl`, for which the inhibition of corepressor binding is -15.5% (inactive).

On to `Cc1ccsc1C(=O)OCC(=O)c1cc(C)n(CC2CCCO2)c1C` (stereo not given), for which the inhibition of corepressor binding was 89.5% (active). Regarding `CC(=O)Nc1ccc(S(=O)(=O)NCC(=O)OCc2cc(=O)oc3ccc4ccccc4c23)cc1`, the inhibition of corepressor binding is -8.3% (inactive). Regarding `O=C(Cc1ccc(S(=O)(=O)N2CCOCC2)s1)N1CCN(c2ccc(C(F)(F)F)cc2[N+](=O)[O-])CC1`, the inhibition of corepressor binding was 27.1% (inactive).
